In the first test the target is ST8SIA1. The test is described as follows: pooled miR-30 sensor sort-seq; sequence = guide strand. To be noted: shRNA.
TTAGCTGTCACTAACTGACTTT registered a sensor-assay potency score (higher = more potent) of 0.0924.
On the same count and under the same terms, the value for TTGTCCACAAATGTCTTTCTGG was -0.546.
Sequence TTTGATTGGCACCAACATCTGA had a sensor-assay potency score (higher = more potent) of -0.123.
On to TTTGCTTCATCTATTTGACGGC, for which the sensor-assay potency score (higher = more potent) was 0.566.
The sequence TAGCTGTCACTAACTGACTTTT registered a sensor-assay potency score (higher = more potent) of -1.28.
Consider TGACAGTGTATAATAAACCCTC, for which the sensor-assay potency score (higher = more potent) is -0.586.
For the sequence TAAGTTGAATTGTCAATGGTGA, the sensor-assay potency score (higher = more potent) is -0.263.
Still for that read-out and setting: the result for TTTGTTTCCTGAACGCTCTGGC reads 0.807.
In turn, TTGATTGGCACCAACATCTGAC displayed a sensor-assay potency score (higher = more potent) of -0.0698.
As for TTGACAATCAGCAACACTTTTA, the sensor-assay potency score (higher = more potent) is -1.09.
Same read-out and setting: the value for TAAGACGTTGTCATAGTAGTGG was 0.604.

In a further test the target is ST8SIA4. The description is as above. To be noted: shRNA.
TTGACCACTGACACATCTCGTT showed a sensor-assay potency score (higher = more potent) of 0.237.
Same read-out and setting: the value for ATTGTGACTGTCAATCTCCTTT was -0.228.
On to TACATGAGAAGACCTGTGCTGG, for which the sensor-assay potency score (higher = more potent) is -0.695.
Still for that read-out and setting: the value for TTTGATAGGAACTTTGTTGGTC was 0.701; that for TTAACTACAGAAAATATCGGTC was 0.169; that for TTTCCAACCTTCTACATTGTGC was -0.709.
On the same count and under the same terms, the result for TCTTTTGATAGGAACTTTGTTG reads -0.556.
Take TTCTATTTGAATAACAAGGGGA: the sensor-assay potency score (higher = more potent) is -0.346.
On the same count and under the same terms, the result for TTATGTAGCACATTTAATGTTT reads -0.574.
TTTAACTACAGAAAATATCGGT returned a sensor-assay potency score (higher = more potent) of 0.525.
Same read-out and setting: the result for TTGAAATTAATCATCTCTGTTT reads 0.14.

The target of another test is STAC. The test is described as above. To be noted: shRNA.
TTTGTTGTAGTCTCTGAACAAA: the sensor-assay potency score (higher = more potent) is -1.36.
Same read-out and setting: the result for TACATTTCTTCTAAGATGCTGT reads 0.11; that for TATGTAAACACGCTGTTGCTGC, -0.123; that for TTGCAGTTTCATGTCTTCGCTG, 0.116.
On the same count and under the same terms, the result for TTTCATGTCTTCGCTGTTGGTT reads 0.0863; that for TTTATAGTCCTACTGCTGCTGC, -0.661; that for TTGTAGTCTCTGAACAAAGTTG, -1.06.
Same read-out and setting: the value for TTCTTCTTCAGAACTCACGCAG was 0.0195; that for TTGTCAGCACTTTTGCTCCGTA was -0.694.
TTCCAAATCTTCATTCTCCTGT: the sensor-assay potency score (higher = more potent) was determined as 0.665.
Same read-out and setting: the value for TCTTGAAAGAAAGTGATCGTTT was -0.172.
Still for that read-out and setting: the value for TTGTACAAGGCAACATAGGTGT was -0.164.

In the next test the target is STAP2. The test is described as above. To be noted: shRNA.
For TTCTCATAGTCAACAGCTGGGC, the sensor-assay potency score (higher = more potent) was -0.883.
Still for that read-out and setting: the result for TAGCCTAGCACCTTCTCGTAGT reads -0.174.
The same measure, in the same setting: the result for TTCTTCTGTAGCTCTGCCGTCA reads -0.496.
With TTCCACATCGATCACGTACTTG, the sensor-assay potency score (higher = more potent) is -0.479.

These data come from the OligoGym collection.
Also: reference of the scale not given here.
